# Laboratory results reported in paper PMC5700166.
# How the values were obtained:
# Assay in all cases: protein-binding microarray (PBM); PBM: ~300 nM protein, 6 mM HEPES pH 7.8, 80 mM KCl, 0.5 mM EDTA, 0.5 mM EGTA, 6% glycerol, 35 ng/ul poly-dIdC, 1% milk, 1 h, room temperature; Ap Aiptasia and Nv Nematostella (sea anemones) / Co Capsaspora / Aq Amphimedon (sponge) / Dm Drosophila / Hu human; RHD is the Rel homology domain; high values mean tight binding
# Conditions in all cases: dsDNA, one strand shown
# [1] = biological target: T1, GST-Dm-Relish (Drosophila melanogaster, UniProt Q94527 99-473)
# T1 sequence: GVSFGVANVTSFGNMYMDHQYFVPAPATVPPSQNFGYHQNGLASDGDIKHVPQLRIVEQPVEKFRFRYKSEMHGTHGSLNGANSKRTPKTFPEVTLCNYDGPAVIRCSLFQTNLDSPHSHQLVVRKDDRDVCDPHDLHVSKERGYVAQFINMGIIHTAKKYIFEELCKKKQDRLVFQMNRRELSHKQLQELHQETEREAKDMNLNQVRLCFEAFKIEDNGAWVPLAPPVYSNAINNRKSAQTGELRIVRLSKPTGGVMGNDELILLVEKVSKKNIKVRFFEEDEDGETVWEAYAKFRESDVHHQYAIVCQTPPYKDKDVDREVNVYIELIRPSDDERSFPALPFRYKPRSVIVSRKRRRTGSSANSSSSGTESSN
# [2] = biological target: T2, GST-Aq-NF-kB (Amphimedon queenslandica, UniProt A9Y5G7 2-389)
# T2 sequence: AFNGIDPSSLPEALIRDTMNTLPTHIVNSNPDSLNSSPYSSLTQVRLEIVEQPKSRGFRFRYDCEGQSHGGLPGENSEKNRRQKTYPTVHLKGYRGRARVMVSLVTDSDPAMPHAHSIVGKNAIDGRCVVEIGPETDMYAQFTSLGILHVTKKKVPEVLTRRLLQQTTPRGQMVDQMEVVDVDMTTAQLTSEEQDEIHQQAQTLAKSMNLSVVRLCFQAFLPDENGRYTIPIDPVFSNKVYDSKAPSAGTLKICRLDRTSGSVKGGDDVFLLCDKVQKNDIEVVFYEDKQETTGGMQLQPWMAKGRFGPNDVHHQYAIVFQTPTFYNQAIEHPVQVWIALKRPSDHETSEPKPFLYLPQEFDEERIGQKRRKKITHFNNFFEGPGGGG
# [3] = biological target: T3, GST-Co-NF-kB (Capsaspora owczarzaki, UniProt F1ARL5 200-546)
# T3 sequence: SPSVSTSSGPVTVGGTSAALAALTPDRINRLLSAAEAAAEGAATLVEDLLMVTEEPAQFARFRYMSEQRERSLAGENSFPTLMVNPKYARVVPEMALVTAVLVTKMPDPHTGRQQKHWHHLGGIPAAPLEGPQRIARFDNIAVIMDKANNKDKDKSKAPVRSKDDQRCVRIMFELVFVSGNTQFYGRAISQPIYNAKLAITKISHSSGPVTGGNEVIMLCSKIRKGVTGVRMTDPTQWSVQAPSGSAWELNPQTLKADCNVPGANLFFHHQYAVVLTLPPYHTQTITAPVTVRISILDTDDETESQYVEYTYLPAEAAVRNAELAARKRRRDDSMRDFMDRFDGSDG
Sequence,binding signal [1] [z-score],binding signal [2] [z-score],binding signal [3] [z-score]
CCGATTAACATCACAGGATTTCCTGATGTTAATCGGGTCTTGATTCGCTTGACGCTGCTG,1.81,1.18,–
CCGATTAACATCAAAAATTCCGTTGATGTTAATCGGGTCTTGATTCGCTTGACGCTGCTG,1.08,2.1,–
CCGATTAACATCAAGGAAATTCCTGATGTTAATCGGGTCTTGATTCGCTTGACGCTGCTG,2.23,4.14,–
CCGATTAACATCAGAAAATTTCCTGATGTTAATCGGGTCTTGATTCGCTTGACGCTGCTG,1.75,2.09,–
CCGATTAACATCACAGGGTTTCCTGATGTTAATCGGGTCTTGATTCGCTTGACGCTGCTG,2.82,1.57,–
CCGATTAACATCAGAAATTTTCCTGATGTTAATCGGGTCTTGATTCGCTTGACGCTGCTG,1.39,1.31,–
CCGATTAACATCAAAAAATTCCGTGATGTTAATCGGGTCTTGATTCGCTTGACGCTGCTG,2.44,2.61,1.34
CCGATTAACATCAAAAAAACTCCTGATGTTAATCGGGTCTTGATTCGCTTGACGCTGCTG,3.63,1.83,–
CCGATTAACATCACGGTTTTTCCTGATGTTAATCGGGTCTTGATTCGCTTGACGCTGCTG,3.51,3.6,–
CCGATTAACATCAAAATTTTCCTTGATGTTAATCGGGTCTTGATTCGCTTGACGCTGCTG,2.92,1.12,–
CCGATTAACATCAACGGAAATCCTGATGTTAATCGGGTCTTGATTCGCTTGACGCTGCTG,1.24,1.17,–
CCGATTAACATCAGGACTTTACATGATGTTAATCGGGTCTTGATTCGCTTGACGCTGCTG,6.1,1.25,–
CCGATTAACATCACGTAATTTCCTGATGTTAATCGGGTCTTGATTCGCTTGACGCTGCTG,1.85,1.14,–
CCGATTAACATCAAAAAAAGTACTGATGTTAATCGGGTCTTGATTCGCTTGACGCTGCTG,7.01,1.54,–
CCGATTAACATCAGGAAACCCACTGATGTTAATCGGGTCTTGATTCGCTTGACGCTGCTG,3.86,1.01,–
CCGATTAACATCACGTGCTTTCCTGATGTTAATCGGGTCTTGATTCGCTTGACGCTGCTG,2.88,1.36,–
CCGATTAACATCAAAAAACTTCCTGATGTTAATCGGGTCTTGATTCGCTTGACGCTGCTG,1.56,1.4,–
CCGATTAACATCAAGTAAATTCCTGATGTTAATCGGGTCTTGATTCGCTTGACGCTGCTG,2.49,1.35,–
CCGATTAACATCACGGAATTTTCTGATGTTAATCGGGTCTTGATTCGCTTGACGCTGCTG,1.06,2.35,–

Sequence,binding signal [1] [z-score],binding signal [2] [z-score],binding signal [3] [z-score]
CCGATTAACATCATAAAATTCCATGATGTTAATCGGGTCTTGATTCGCTTGACGCTGCTG,1.32,1.26,–
CCGATTAACATCAGGAAATACCATGATGTTAATCGGGTCTTGATTCGCTTGACGCTGCTG,3.07,3.27,–
CCGATTAACATCACCGGATTTCCTGATGTTAATCGGGTCTTGATTCGCTTGACGCTGCTG,1.86,1.54,–
CCGATTAACATCAATAAATTTCCTGATGTTAATCGGGTCTTGATTCGCTTGACGCTGCTG,1.55,1.86,–
CCGATTAACATCAGAGGATTTCCTGATGTTAATCGGGTCTTGATTCGCTTGACGCTGCTG,1.74,1.55,–
CCGATTAACATCAGGAATTTCTATGATGTTAATCGGGTCTTGATTCGCTTGACGCTGCTG,1.28,1.23,–
CCGATTAACATCAGAGGAATTCCTGATGTTAATCGGGTCTTGATTCGCTTGACGCTGCTG,2.63,2.12,–
CCGATTAACATCAGGTCTTTCCATGATGTTAATCGGGTCTTGATTCGCTTGACGCTGCTG,1.02,1.55,–
CCGATTAACATCACAGAATTTCCTGATGTTAATCGGGTCTTGATTCGCTTGACGCTGCTG,1.09,1.36,–
CCGATTAACATCAAAAATTCCGCTGATGTTAATCGGGTCTTGATTCGCTTGACGCTGCTG,1.22,1.89,–
CCGATTAACATCAAAAAATCTCCTGATGTTAATCGGGTCTTGATTCGCTTGACGCTGCTG,1.02,1.21,–
CCGATTAACATCACGGAATTGCCTGATGTTAATCGGGTCTTGATTCGCTTGACGCTGCTG,1.01,1.14,–
CCGATTAACATCAGGAATTCCACTGATGTTAATCGGGTCTTGATTCGCTTGACGCTGCTG,3.07,1.57,–
CCGATTAACATCACGGAATTCCGTGATGTTAATCGGGTCTTGATTCGCTTGACGCTGCTG,1.22,1.25,–
CCGATTAACATCACGGGATGTACTGATGTTAATCGGGTCTTGATTCGCTTGACGCTGCTG,5.98,1.26,–
CCGATTAACATCACGGAAAGTACTGATGTTAATCGGGTCTTGATTCGCTTGACGCTGCTG,4.11,2.92,–
CCGATTAACATCACGGAAAAACCTGATGTTAATCGGGTCTTGATTCGCTTGACGCTGCTG,2.16,3.55,–
CCGATTAACATCAAGGAATTCCATGATGTTAATCGGGTCTTGATTCGCTTGACGCTGCTG,2.32,1.54,–
